# A selection: hits, their analogues and other compounds. The true share with any hit is near 3.1%.
# uPA surface inh = inhibitors of cell surface uPA generation. cell surface uPA generation assay, qHTS. Potency, µM (titrated, usually from 38.3 µM), for inactives: at the top dose activity change, negative = inhibition, most hits filed as inhibitors. hit rate 0.31% among 330,000. AID 540303; active = well fitted inhibition curve with a large enough effect; inconclusive = small, poorly fitted or top-dose-only effect; inactive = no such curve, though single readings can be large or run the other way; tested in mouse RAW 264.7 cells; also: potency is read from the fitted curve at half-maximal effect; % is scaled to controls: 0 for no effect and ±100 for the full control effect; nearly all actives have a fitted effect of over 55% in size
# TSHR antag = human thyrotropin receptor antagonism; P16473; TSHR-expressing cells, TSH-stimulated cAMP HTRF, 2 h; hits give low values; activity change, negative = inhibition, % at 11.5 µM; hit rate 0.2% among 330,000; AID 504810;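 active = activity change below a set negative limit, meaning inhibition stronger than a set level, cut at about -70% in these data; inconclusive = activity change between two set negative limits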; also: % is scaled to controls: 0 for no effect and ±100 for the full control effect
#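 TSHR-expressing cells, 200/well, pre-treated with compound, then stimulated with EC80 TSH (4nM final) for 2 hours at 37 deg C. cAMP measured by competitive HTRF: anti-cAMP cryptate antibody in lysis buffer plus cAMP-d2, read after 30 minutes at room temperature.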
# PTAP TSG101 blk = blocks PTAP/TSG101 interaction to inhibit HIV-1 budding; Q99816; Fluorescence polarization, FITC-PTAP peptide / Tsg101 binding; Potency, µM (titrated, usually from 115 µM), without a hit: top-dose activity change, negative = inhibition, usual class: inhibitors; 340,000 tested, under 10 active; AID 493005; active = well fitted inhibition curve with a large enough effect in the main read-out, with a control signal flat, not every such curve was filed as active; inconclusive = small, poorly fitted or top-dose-only effect, or effect the other way, or a change in a side signal; inactive = no such curve, though single readings can be large or run the other way; also: potency is read from the fitted curve at half-maximal effect; % of control where 0% means no effect
#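 Tsg101 binding domain (10 uM final) was mixed with compound and a FITC-labeled PTAP peptide (50 nM final) in HEPES pH 7.5 buffer with NaCl, Tween 20, EDTA and TCEP; fluorescence polarization was read after 20 min at r.t.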
# VDR inh = blocks the human vitamin D receptor; Potency, µM, inactives show max response, negative = inhibition, actives largely listed as inhibitors; VDR-SRC2-3 peptide fluorescence polarization, 2 h; hit rate 0.93% among 400,000; P11473; also: potency is read from the fitted curve at half-maximal effect; % is scaled to controls: 0 for no effect and ±100 for the full control effect
#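 Fluorescence polarization assay measuring small-molecule disruption of VDR binding to the coregulator peptide SRC2-3. Compounds were pin-transferred (23 nl) into the reagent mix and incubated 2 h at room temperature before reading.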
# PLK1 PBD block = PLK1 (human) polo-box domain binding inhibition. Plk1 PBD binding of FITC phosphopeptide, fluorescence polarization. Potency, µM, for inactives: max response, negative = inhibition, most hits filed as inhibitors. P53350. hit rate 2.8% among 360,000. AID 720504; also: potency is read from the fitted curve at half-maximal effect; series mostly up to about 57 µM; % is scaled to controls: 0 for no effect and ±100 for the full control effect; nearly all actives have a fitted effect of over 65% in size
# Target sequence (P53350 whole entry, looked up, the tested form may be a part): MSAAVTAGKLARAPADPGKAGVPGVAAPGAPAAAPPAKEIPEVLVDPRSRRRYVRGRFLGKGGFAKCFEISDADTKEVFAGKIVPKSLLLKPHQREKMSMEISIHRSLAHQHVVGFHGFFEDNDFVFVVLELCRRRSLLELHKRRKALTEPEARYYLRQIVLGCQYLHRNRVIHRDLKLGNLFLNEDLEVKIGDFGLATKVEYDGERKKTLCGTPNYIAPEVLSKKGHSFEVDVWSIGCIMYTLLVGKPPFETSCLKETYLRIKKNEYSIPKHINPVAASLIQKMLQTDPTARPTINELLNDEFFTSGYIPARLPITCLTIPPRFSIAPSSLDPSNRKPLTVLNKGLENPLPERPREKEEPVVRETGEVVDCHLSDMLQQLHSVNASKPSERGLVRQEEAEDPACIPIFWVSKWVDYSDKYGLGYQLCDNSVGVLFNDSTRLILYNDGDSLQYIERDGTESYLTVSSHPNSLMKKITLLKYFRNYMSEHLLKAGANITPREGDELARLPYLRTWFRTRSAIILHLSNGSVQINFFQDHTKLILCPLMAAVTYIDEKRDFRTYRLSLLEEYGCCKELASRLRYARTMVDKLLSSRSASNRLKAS
# * hit, by the source's call; ? = inconclusive; nt = not tested or not shown. Unless noted, calls follow the shape of the dose curve; as a rule, active = well fitted curve in the direction sought with a large enough effect; inconclusive = small, poorly fitted or top-dose-only effect, or another doubt; inactive = no such curve, though single readings can be large; an effect the other way counts as inactive or inconclusive.
SMILES,uPA surface inh,TSHR antag,PTAP TSG101 blk,VDR inh,PLK1 PBD block
Clc1ccc(-n2nnc(-c3ncc[nH]3)n2)cc1Cl,-9.7%,nt,nt,-7.4%,?
CC(=O)Nc1ccc(OC(=O)c2ccc(Cl)cc2)cc1,1.1%,5.5,-3.9%,-13.6%,6.1%
O=C(/C=C/c1cn(-c2ccccc2)nc1-c1cccnc1)N1CCCC1,6.8%,-17.2,-7.3%,-1.3%,4.0%
COc1ccc(OCC(=O)OCc2cc(=O)n3nc(-c4cccs4)sc3n2)cc1,nt,nt,nt,12.4%,nt
COc1ccc(F)cc1-c1cc(C(=O)Nc2ccc(NC(C)=O)cc2)[nH]n1,nt,nt,nt,nt,7.9%
O=C(CCCC(=O)OCC(=O)c1cccs1)Nc1ccc(Oc2ccccc2)cc1,1.5%,-5.9,-17.1%,-9.3%,29.9µM*
O=C(COc1ccc2ccccc2c1)NN1C(=O)c2ccccc2C1=O,-5.0%,-1.9,0.0%,-6.5%,26.7µM*
Cn1c(SCC(=O)c2cc(Cl)c(Cl)s2)nnc1-c1ccco1,-0.2%,-3.2,0.0%,-21.8%,21.2µM*
Cc1ccc(SCCC(=O)N(C)C)cc1,6.2%,2.0,-13.3%,-7.2%,1.6%
C=CCn1c(O)c(C2=c3ccccc3=NC2=O)s/c1=N/c1nccs1,-1.4%,8.1,-1.8%,-2.4%,-1.0%
CCNC(=O)c1ccccc1SCC(=O)Nc1ccc(F)cc1,-0.9%,32.6,-2.4%,?,9.47µM*
Cn1cc(S(=O)(=O)N2CCCCC2)cc1C(=O)NCc1ccc(Cl)cc1,nt,nt,nt,9.9%,nt
O=C(NC(=S)N1CCN(C/C=C/c2ccccc2)CC1)c1ccco1,3.4%,-1.0,-2.1%,-15.0%,-8.4%
CCOC(=O)c1[nH]cnc1C(=O)NC1CCN(C(=O)OC(C)(C)C)CC1,11.5%,-3.7,-1.9%,-24.5%,-0.2%
Cc1ccc(CNC(=O)CCS(=O)(=O)c2ccc(Br)cc2)cc1,-2.5%,9.2,1.4%,-15.3%,16.8µM*
O=C(Nc1ccc(F)cc1F)c1cccnc1,-2.8%,6.1,-5.0%,-20.5%,26.7µM*
COc1ccc(/C=C/C(=O)N2CCOCC2)cc1OC,7.7%,1.5,-1.5%,-15.3%,1.0%
N#Cc1ncc(Cc2ccccc2)nc1C#N,?,-1.3,-6.5%,79.4µM*,-7.3%
C/C(=N\NC(=O)c1c(Br)c(C)nn1C)c1cccc(NC(=O)c2ccccc2C)c1,-3.2%,-12.7,-2.2%,-1.1%,0.6%
COc1ccc(CCNC(=O)c2ccc3c(c2)N(Cc2ccc(F)cc2)CCS3)cc1OC,-4.1%,-4.4,-0.1%,?,29.9µM*
CCCCN(CC)CCCNC(=O)c1cn(CC)c2ccc(S(=O)(=O)N3CCOCC3)cc2c1=O,nt,nt,nt,-0.5%,nt
Cc1noc(C)c1COC(=O)/C=C/c1ccc(Cl)cc1,-4.1%,1.3,-11.2%,?,11.9µM*
Cc1c(Cl)cccc1NS(=O)(=O)c1ccc2c(c1)C1C=CCC1C(c1ccc(C(=O)O)cc1)N2 (stereo not drawn),-2.6%,-13.1,-11.8%,?,10.6µM*
O=c1cc(Br)c(O)c(Br)cc1Br,5.3%,nt,-11.6%,?,21.2µM*
C[C@](N)(C(=O)O)c1ccc(-c2nn[nH]n2)cc1,nt,nt,nt,-6.0%,nt
SMILES,uPA surface inh,TSHR antag,PTAP TSG101 blk,VDR inh,PLK1 PBD block
Cc1ccccc1-c1nnc(SCC(=O)Nc2ccc(Cl)cc2)n1N,3.2%,-1.6,-3.3%,8.4%,-7.4%
COc1ccc(/C=N/n2cncn2)cc1COc1ccc(NC(C)=O)cc1,-3.0%,5.0,-6.1%,?,26.7µM*
Cc1cccc(C(=O)NNC(=O)c2ccc(S(=O)(=O)N3CCOCC3)cc2)c1,-7.8%,5.3,0.4%,1.9%,-20.4%
CCS(=O)(=O)N1CC(=O)N(c2cc(C)cc(C)c2)C(C)(C(=O)NC2CCCCC2)C1 (stereo not drawn),nt,nt,nt,14.9%,nt
c1ccc(Nc2ncncc2-c2ccoc2)cc1,nt,nt,nt,56.2µM*,nt
OB(O)c1ccc(Cl)s1,nt,nt,nt,-19.3%,nt
Cc1cccc(CSc2ncc(Cl)c(C(=O)Nc3nc4ccc(F)cc4s3)n2)c1,nt,nt,nt,-9.5%,nt
COc1cccc(NC(=O)CN(C)C(=O)c2ccc(-n3cncn3)c([N+](=O)[O-])c2)c1,-4.4%,-4.5,-2.9%,-2.2%,-13.7%
CCOC(=O)CSc1nc(C2CC2)cc(-c2ccc(Cl)cc2)c1C#N,2.4%,-25.3,1.0%,-14.0%,23.8µM*
CCS(=O)(=O)c1ncc(Cl)c(C(=O)Nc2ccc(C)cc2)n1,-14.0%,-39.0,-8.9%,15.8µM*,?
CCn1c(=O)cc(OCC(=O)N2CCCC2)c2ccccc21,-8.6%,6.3,-4.7%,-10.7%,26.7µM*
COc1ccc(Cl)cc1NC(=O)CN(C)C(=O)c1ccc(C)s1,0.8%,12.6,-2.5%,-8.2%,-0.5%
N#CC(C(=O)NCCc1ccccc1)c1nc2ccccc2nc1N1CCCCC1 (stereo not drawn),1.4%,-3.4,-8.9%,22.5%,-8.2%
COc1cccc2cc(C(=O)NCCc3c[nH]c4ccccc34)c(=O)oc12,12.6%,-7.0,-14.8%,-24.3%,11.9µM*
CC1=C(C(=O)N2CCOCC2)CC(CC(=O)NC(c2ccccc2)c2ccccc2)C(=O)N1CCCN1CCCC1=O (stereo not drawn),nt,nt,nt,nt,9.7%
CC1(C)CC(=O)C(C=NCCN2CCN(C3CC(=O)N(c4ccc(Br)cc4)C3=O)CC2)=C(O)C1 (stereo not drawn),-5.6%,8.0,-0.2%,-3.3%,26.7µM*
O=[N+]([O-])C(=C1Nc2ccccc2N1)/C(Cl)=C(/Cl)Br,?,2.3,0.8%,-27.0%,29.9µM*
Cn1nnnc1Sc1ncnc2scc(-c3ccc(C#N)cc3)c12,?,0.8,nt,-17.3%,nt
C=CCN1C(=O)CSc2ccc(C(=O)NC(C)c3ccccc3)cc21 (stereo not drawn),-4.8%,-3.1,0.0%,-10.4%,-14.0%
CC(=O)N(c1ccccc1)C1SC(=O)N(c2ccccc2)C1=O (stereo not drawn),-0.1%,-4.5,-2.6%,16.6%,21.2µM*
O=C(O)c1ccc(C2(c3ccc(C(=O)O)cc3)OC(=O)c3ccccc32)cc1,8.3%,5.3,-2.3%,-0.7%,1.3%
Cc1ccccc1CN1C2=NCCN2c2ccccc21,-5.3%,2.4,0.6%,5.4%,26.7µM*
O=C(CSc1nc(-c2ccccc2)cn1-c1ccccc1F)Nc1ccc(F)cc1,nt,nt,nt,6.8%,nt
CC1(C(=O)NS(=O)(=O)c2ccc(Cl)s2)CCN1C(=O)Cc1ccc(Cl)cc1Cl (stereo not drawn),nt,nt,nt,nt,-1.9%

# Screens: PubChem BioAssay, National Center for Advancing Translational Sciences (NCATS)
